{"source": "PubChem BioAssay (NCI)", "note": "This is part of a sample that, as a whole, favours compounds with a hit. Of some 83,000 tested, about 20% had one in any assay.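 A percent growth of 40 corresponds to 60% growth inhibition; 0 means no net growth; -100 means all cells died. Active threshold: below 10.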 The source made the active and inactive calls."}
{"test_system": "HL-60(TB) leukemia", "assay": "NCI-60 one-dose screen, 48 h (100 = growth as untreated, 0 = no growth, -100 = all killed)", "details": "10 µM unless noted"}
{"compound": "Oc1ccc(-c2nnc(SCc3ccc(O)c4ncccc34)o2)cc1", "growth": "5.77% (active)"}
{"compound": "O=C(NNc1nc2cc(F)cc(F)c2n2cccc12)c1ncccn1", "growth": "-2.92% (active)"}
{"compound": "COc1cc(OC)c(C2SCC(=O)N2Nc2ncnc3ccccc23)cc1OC", "note": "(stereo not given)", "growth": "103% (inactive)"}
{"compound": "CCCCOc1ccc(S(=O)(=O)N2CCN(c3nccc(N4CCOCC4)n3)CC2)cc1", "growth": "32.4% (inactive)"}
{"compound": "NC(=O)c1c(NC(=O)c2ccccc2C(F)(F)F)sc2c1CCC(=O)C2", "growth": "1.97% (active)"}
{"compound": "CC(=O)O[C@@H]1C(=O)N(c2cnccn2)[C@H]1c1ccccc1[N+](=O)[O-]", "growth": "-30.4% (active)"}
{"compound": "C#C[C@]1(O)CC[C@H]2[C@@H]3CC=C4c5sc(-c6ccccn6)nc5CC[C@]4(C)[C@H]3CC[C@@]21C", "growth": "41.4% (inactive)"}
{"compound": "Nc1nc(N)c2c(n1)NC(c1ccc(F)cc1)CC(c1ccc(Nc3nc(NCCO)nc(Nc4ccc(Cl)cc4)n3)cc1)=N2", "note": "(stereo not given)", "growth": "-11.4% (active)"}
{"compound": "CCCCCCNC(=O)Oc1ccc(/C(=C(/C)c2ccc(Cl)cc2)c2ccc(OCCN3CCCCCC3)cc2)cc1", "growth": "32.4% (inactive)"}
{"compound": "CCOC(=O)c1cccc(NC2=C(Cl)C(=O)c3nc(C)ccc3C2=O)c1", "growth": "42% (inactive)"}
{"compound": "COc1ccc2[nH]cc(/C=N/Nc3nc4ccccc4s3)c2c1", "growth": "39.1% (inactive)"}
{"compound": "Nc1ncc(-c2ccc3ncnc(N4CCc5cc(F)c(Cl)cc54)c3c2)cn1", "growth": "7.66% (active)"}
{"compound": "Cc1ccc(/C=C/CC(=O)Nc2ccc(C(=O)Nc3ccc(F)cc3N)nc2)cn1", "growth": "-19.6% (active)"}
{"compound": "N#C/C(=C\\c1ccc(N2CCCCC2)cc1)C(=O)Nc1sc2c(c1C#N)CCC2", "growth": "98.7% (inactive)"}
{"compound": "CCO/C=N/C1=C(C#N)C(c2ccc(OC)cc2)c2sc3c(C)cccc3c2O1", "note": "(stereo not given)", "growth": "-18.5% (active)"}
{"compound": "CCCn1cnc2c(c1=N)C(c1ccc(F)cc1)c1sc3c(C)cccc3c1O2", "note": "(stereo not given)", "growth": "-30.2% (active)"}
{"compound": "OC1CCN(CCCOc2c3ccc(Cl)cc3nc3c2oc2ccccc23)CC1", "growth": "-35% (active)"}
{"compound": "Cc1cc(S(=O)(=O)N(C)C)cc(NCC(=O)NC(=O)NCC(C)C)c1C", "growth": "128% (inactive)"}
{"compound": "COc1ccc(-c2nn3c(-c4ccccc4F)nnc3s2)cc1", "growth": "47.7% (inactive)"}
{"compound": "CCNC(=O)N1CCc2cc(OC)c(OCCc3ccc(OC)cc3)cc2C1c1ccc(OC)cc1C", "note": "(stereo not given)", "growth": "23.9% (inactive)"}
{"compound": "N#Cc1c(NC(=O)c2ccc(F)c(Cl)c2)sc2c1CCC(=O)C2", "growth": "-14.5% (active)"}
{"compound": "COc1ccc(C2CC(c3cccc(OCCCCOc4cccc(C5=NN(C(C)=O)C(c6ccc(OC)cc6)C5)c4)c3)=NN2C(C)=O)cc1", "note": "(stereo not given)", "growth": "46.2% (inactive)"}
{"compound": "CCNC(=O)N1CCc2cc(OC)c(OCCc3ccc(OC)c(N)c3)cc2C1c1ccc(C)cc1C", "note": "(stereo not given)", "growth": "16.5% (inactive)"}
{"compound": "CN1CCN(Cc2ccc(NC(=O)c3cncc(C#Cc4cnc5ccc(NCCCO)nn45)c3)cc2C(F)(F)F)CC1", "growth": "-8.59% (active)"}
{"compound": "O=C1c2c(O)cc(O)cc2O[C@@H](c2ccc(O)cc2)[C@@H]1c1c(O)cc(O)c2c(=O)cc(-c3ccc(O)c(O)c3)oc12", "growth": "103% (inactive)"}
{"compound": "O=C1Nc2ccccc2/C1=C/c1ccc(CO)n1-c1ccc(Cl)cc1", "growth": "15.8% (inactive)"}
{"compound": "O=C(NCCCCCCNC(=O)c1c2c(nc3ccccc13)-c1cccnc1SC2)c1c2c(nc3ccccc13)-c1cccnc1SC2", "growth": "24% (inactive)"}
{"compound": "CCOC(=O)c1nn(-c2ccccc2)c(=O)c2c(N)c(C#N)c(-c3cccs3)cc12", "growth": "113% (inactive)"}
{"compound": "Cc1cc(C(NC(=O)CCCCCNc2cccc3c2C(=O)N(C2CCC(=O)NC2=O)C3=O)c2ccc3c(c2)OC(F)(F)O3)c(O)c2ncccc12", "note": "(stereo not given)", "growth": "19.7% (inactive)"}
{"compound": "Nc1cc(C(=O)N/N=C\\c2ccc(OC(F)F)c(OC3CCCC3)c2)nn1CC(O)c1ccccc1", "note": "(stereo not given)", "growth": "91.3% (inactive)"}
{"compound": "O=C(CSc1nc2sc3c(c2c(=O)n1-c1ccc(Cl)cc1)CCCC3)N/N=C/c1ccc(F)cc1", "growth": "97.9% (inactive)"}
{"compound": "Nc1ncc(-c2ccc(NS(=O)(=O)c3ccc(Cl)c(Cl)c3)cc2)[nH]1", "growth": "47.7% (inactive)"}
{"compound": "COc1ccc(CC(C)=C(c2ccc(OCCN3CCCC3)cc2)c2ccc(OCCN3CCCC3)cc2)cc1", "growth": "-64.2% (active)"}
{"compound": "c1ccc(-c2c(-c3ccccc3)[n+](Cc3ccc4ccccc4c3)c(-c3ccccc3)n2Cc2ccc3ccccc3c2)cc1", "growth": "-59.9% (active)"}
{"compound": "O=C(CCCCCCNC(=O)C(O)(O)C(F)(F)F)Nc1nc2ccccc2s1", "growth": "11.3% (inactive)"}
{"compound": "CC(=C(c1ccc(OCCN(C)C)cc1)c1ccc(OCCN(C)C)cc1)c1ccc(Cl)cc1", "growth": "-53.5% (active)"}
{"compound": "COc1cc(CNC(=O)Cc2ccccc2[N+](=O)[O-])ccc1OCC(=O)NO", "growth": "118% (inactive)"}
{"compound": "O=C(/C=C/C=C/c1csc(Br)n1)NO", "growth": "58.4% (inactive)"}
{"compound": "N#Cc1cnc2ccc(-c3cnc4n[nH]nc4c3)cc2c1N1CCc2cc(F)c(Cl)cc21", "growth": "20.2% (inactive)"}
{"compound": "CC(C)c1ccc(NCc2cn(-c3ccc(C(=O)O)cc3)nc2-c2cc(C(F)(F)F)cc(C(F)(F)F)c2)cc1", "growth": "83.1% (inactive)"}
